Values joined by “and” are separate entries in the source; they are usually repeats but may differ in a detail not shown here. Equal values may be shown once. Results filed as inconclusive are left out. Active and inactive are the calls of the source. Calls come from the whole dose curve; as a rule, active = well fitted inhibition curve with a large enough effect; inconclusive = small, poorly fitted or top-dose-only effect; inactive = flat fitted curve, though single readings scatter.
What was measured:
CRL-7250 = normal cell line; assay: Cytotoxic Profiling of Annotated Libraries Using Quantitative High-Throughput Screening (AID 1296008); conditions: Five cell lines viability, CellTiter-Glo ATP luminescence, 48-72 h; max response: hits give low values; for max response: % is set by controls: 0 for no effect and ±100 for the full control effect
Procedure, shortened: (§1)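 Compounds were pin-transferred onto cells and incubated 48 or 72 hr at 37 degree Celsius, 95% humidity. CellTiter-Glo was added, plates sat 10 min at room temperature, then ATP-coupled luminescence was imaged as the viability read-out.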

HEK293 = assay: as above; conditions: Five cell lines viability, CellTiter-Glo ATP luminescence, 48-72 h; max response: hits give low values
Procedure, shortened: as §1

HaCat [1] = assay: as above; conditions: Five cell lines viability, CellTiter-Glo ATP luminescence, 48-72 h; max response: hits give low values
Procedure, shortened: as §1

KB-3-1 = assay: as above; conditions: Five cell lines viability, CellTiter-Glo ATP luminescence, 48-72 h; max response: hits give low values
Procedure, shortened: as §1

NIH3T3 [2] = assay: as above; conditions: Five cell lines viability, CellTiter-Glo ATP luminescence, 48-72 h; max response: hits give low values
Procedure, shortened: as §1

HACAT [3] = assay: qHTS assay to identify novel small-molecules to repurpose for Merkel cell carcinoma treatment (AID 1296009); conditions: MCC and control cell lines, CellTiter-Glo viability, 72 h; at 44.8 µM (top of the series) unless noted
Procedure, shortened: (§2)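 Cells exposed to NPC (8-point) and MIPE (11-point) compound dilutions for 72 hr at 37 degree celsius; viability read by CellTiter-Glo luminescence, normalized to no-cell and DMSO in-plate controls.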

HEK293T = assay: as above; conditions: MCC and control cell lines, CellTiter-Glo viability, 72 h; at 44.8 µM (top of the series) unless noted
Procedure, shortened: as §2

MCC-13 = assay: as above; conditions: MCC and control cell lines, CellTiter-Glo viability, 72 h; series mostly up to 46 µM
Procedure, shortened: as §2

MCC-26 = assay: as above; conditions: MCC and control cell lines, CellTiter-Glo viability, 72 h; series mostly up to 46 µM
Procedure, shortened: as §2

MKL-1 = assay: as above; conditions: MCC and control cell lines, CellTiter-Glo viability, 72 h; series mostly up to 46 µM
Procedure, shortened: as §2

MKL-2 = assay: as above; conditions: MCC and control cell lines, CellTiter-Glo viability, 72 h; series mostly up to 46 µM
Procedure, shortened: as §2

PC15 = assay: qHTS profiling for inhibitors of Plasmodium falciparum proliferation (AID 504749); conditions: P. falciparum in erythrocytes, SYBR Green DNA, 72 h; series mostly up to 28.7 µM
Procedure, shortened: (§3)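 P. falciparum-infected erythrocytes (0.3% parasitemia, 2.5% hematocrit final) were exposed to compounds for 72 h at 37 C in 5% CO2, then lysed with SYBR Green buffer overnight at room temperature; parasite DNA fluorescence was normalized to artemisinin and DMSO controls.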

PC49 = assay: as above; conditions: P. falciparum in erythrocytes, SYBR Green DNA, 72 h; series mostly up to 28.7 µM
Procedure, shortened: as §3

SC27B = assay: as above; conditions: P. falciparum in erythrocytes, SYBR Green DNA, 72 h; series mostly up to 28.7 µM
Procedure, shortened: as §3

TAB109 = assay: as above; conditions: P. falciparum in erythrocytes, SYBR Green DNA, 72 h; series mostly up to 28.7 µM
Procedure, shortened: as §3

TAB113 = assay: as above; conditions: P. falciparum in erythrocytes, SYBR Green DNA, 72 h; series mostly up to 28.7 µM
Procedure, shortened: as §3

TAB165 = assay: as above; conditions: P. falciparum in erythrocytes, SYBR Green DNA, 72 h; series mostly up to 28.7 µM
Procedure, shortened: as §3

W2 = assay: as above; conditions: P. falciparum in erythrocytes, SYBR Green DNA, 72 h; series mostly up to 28.7 µM
Procedure, shortened: as §3

NIH3T3 [4] = assay: qHTS assay to identify novel small-molecules to repurpose for Merkel cell carcinoma treatment (AID 1296009); conditions: MCC and control cell lines, CellTiter-Glo viability, 72 h; at 44.8 µM (top of the series) unless noted
Procedure, shortened: as §2

PC26 = assay: qHTS profiling for inhibitors of Plasmodium falciparum proliferation (AID 504749); conditions: P. falciparum in erythrocytes, SYBR Green DNA, 72 h; series mostly up to 28.7 µM
Procedure, shortened: as §3
Note: nearly all actives have a fitted effect of over 60% in size.
Potency is the fitted concentration of half-maximal effect.

C[C@H](CCC(=O)O)[C@H]1CC[C@H]2[C@@H]3C(=O)C[C@@H]4CC(=O)CC[C@]4(C)[C@H]3CC(=O)[C@]12C
inactive: max response (CRL-7250) -5.31% | outcome (HEK293) | outcome (HaCat [1]) | max response (KB-3-1) -9.72% | max response (NIH3T3 [2]) -5.45% | outcome (HACAT [3]) | outcome (HEK293T) | Potency (MCC-13) | Potency (MCC-26) | Potency (MKL-1) | Potency (MKL-2)

CN1CCN(C(c2ccccc2)c2ccccc2)CC1
active: Potency (W2) 2.56 µM
inactive: Potency (PC15) | Potency (PC49) | Potency (SC27B) | Potency (TAB109) | Potency (TAB113) | Potency (TAB165) | max response (CRL-7250) 1.17% and 3.11% | max response (HEK293) -9.52% | max response (HaCat [1]) -15.7% | outcome (HaCat [1]) | max response (KB-3-1) -11.4% and 1.83% | max response (NIH3T3 [2]) 3.7% | outcome (NIH3T3 [2]) | outcome (HACAT [3]) | Potency (MCC-13) | Potency (MCC-26) | Potency (MKL-1) | Potency (MKL-2) | outcome (NIH3T3 [4])

CC1(C)O[C@@H]2[C@@H](CO[C@@]3(COS(N)(=O)=O)OC(C)(C)O[C@@H]23)O1
inactive: max response (CRL-7250) -9.34% | outcome (HEK293) | outcome (HaCat [1]) | max response (KB-3-1) 12.1% | max response (NIH3T3 [2]) -0.846% | outcome (HACAT [3]) | outcome (HEK293T) | Potency (MCC-13) | Potency (MCC-26) | Potency (MKL-1) | Potency (MKL-2)

Cc1cc(O)c(C(C)C)cc1Cl
inactive: Potency (PC15) | Potency (PC26) | Potency (PC49) | Potency (SC27B) | Potency (TAB109) | Potency (TAB113) | max response (CRL-7250) -3.05% | outcome (HEK293) | outcome (HaCat [1]) | max response (KB-3-1) 1.71% | max response (NIH3T3 [2]) 2.6% | outcome (HACAT [3]) | outcome (HEK293T) | Potency (MCC-13) | Potency (MCC-26) | Potency (MKL-1) | Potency (MKL-2)

CCCCC(=O)O[C@]1(C(=O)CO)CC[C@H]2[C@@H]3CCC4=CC(=O)CC[C@]4(C)[C@H]3[C@@H](O)C[C@@]21C
inactive: outcome (CRL-7250) | max response (HEK293) 3.34% | outcome (HaCat [1]) | max response (KB-3-1) -2.52% | max response (NIH3T3 [2]) 1.69% | outcome (HACAT [3]) | Potency (MCC-13) | Potency (MCC-26) | Potency (MKL-1) | Potency (MKL-2)

C[C@H](O)C(=O)Nc1c(I)c(C(=O)NC(CO)CO)c(I)c(C(=O)NC(CO)CO)c1I
inactive: Potency (PC15) | Potency (PC26) | Potency (PC49) | Potency (SC27B) | Potency (TAB109) | Potency (TAB113) | Potency (TAB165) | Potency (W2) | outcome (CRL-7250) | max response (HEK293) -5.81% | outcome (HaCat [1]) | max response (KB-3-1) 3.55% | max response (NIH3T3 [2]) -5.03% | outcome (HACAT [3]) | Potency (MCC-13) | Potency (MCC-26) | Potency (MKL-1) | Potency (MKL-2)

Cc1cc2c(cc1CC(=O)c1sccc1S(=O)(=O)Nc1onc(C)c1Cl)OCO2
inactive: max response (CRL-7250) -5.35% and 2.32% | outcome (HEK293) | max response (HaCat [1]) -2.94% | outcome (HaCat [1]) | max response (KB-3-1) 9.67% | max response (NIH3T3 [2]) 0.409% and 4.42% | outcome (HACAT [3]) | outcome (HEK293T) | Potency (MCC-13) | Potency (MCC-26) | Potency (MKL-1) | Potency (MKL-2)

CC(C)(C)NC(=O)[C@@H]1CN(Cc2cccnc2)CCN1C[C@@H](O)C[C@@H](Cc1ccccc1)C(=O)N[C@H]1c2ccccc2C[C@H]1O
inactive: max response (CRL-7250) -1.33% and -2.61% | max response (HEK293) 3.56% | outcome (HEK293) | max response (HaCat [1]) -2.17% | outcome (HaCat [1]) | max response (KB-3-1) 9.13% | max response (NIH3T3 [2]) 1.79% and -2.96% | outcome (HACAT [3]) | outcome (HEK293T) | Potency (MCC-13) | Potency (MCC-26) | Potency (MKL-1) | Potency (MKL-2)

O=C1OC2(c3ccc(O)cc3Oc3cc(O)ccc32)c2ccccc21
inactive: max response (CRL-7250) -1.47% | max response (HEK293) -1.16% | max response (HaCat [1]) -26.2% | max response (NIH3T3 [2]) -4.38% | Potency (MCC-13) | Potency (MCC-26) | Potency (MKL-1) | Potency (MKL-2)

CCOc1ccc(Cc2nccc3cc(OCC)c(OCC)cc23)cc1OCC
inactive: Potency (PC15) | Potency (SC27B) | Potency (TAB109) | Potency (TAB113) | max response (HaCat [1]) -22.8% | max response (KB-3-1) 1.15% | max response (NIH3T3 [2]) -24.3% | Potency (MCC-26)
active: Potency (CRL-7250) 15 µM | Potency (HEK293) 7.5 µM | Potency (MKL-2) 16.8 µM

Oc1cc(O)c2c(c1)O[C@H](c1ccc(O)c(O)c1)[C@H](O)C2
inactive: max response (CRL-7250) -5.79% | outcome (HEK293) | max response (HaCat [1]) 4.8% | max response (KB-3-1) -0.959% | max response (NIH3T3 [2]) -0.255% | outcome (HEK293T) | Potency (MCC-13) | Potency (MKL-1) | Potency (MKL-2)

COc1ccc(C2C(=O)c3ccccc3C2=O)cc1
inactive: Potency (PC15) | Potency (PC26) | Potency (PC49) | Potency (SC27B) | Potency (TAB109) | Potency (TAB113) | Potency (TAB165) | Potency (W2) | max response (CRL-7250) -6.18% | max response (HEK293) -6.61% | outcome (HaCat [1]) | outcome (NIH3T3 [2]) | outcome (HACAT [3]) | Potency (MCC-13) | Potency (MKL-1) | Potency (MKL-2) | outcome (NIH3T3 [4])

CCCN1CCCC[C@H]1C(=O)Nc1c(C)cccc1C
active: Potency (W2) 4.78 µM
inactive: Potency (PC15) | Potency (PC26) | Potency (PC49) | Potency (SC27B) | Potency (TAB109) | Potency (TAB113) | Potency (TAB165) | max response (CRL-7250) -6.22% | max response (HEK293) -0.54% | outcome (HaCat [1]) | max response (NIH3T3 [2]) -2.9% | outcome (HACAT [3]) | Potency (MCC-13) | Potency (MCC-26) | Potency (MKL-1) | Potency (MKL-2)

CC[N+](CC)(CCNC(=O)C(=O)NCC[N+](CC)(CC)Cc1ccccc1Cl)Cc1ccccc1Cl
inactive: outcome (CRL-7250) | max response (HEK293) 2.37% | max response (HaCat [1]) -1.93% | max response (KB-3-1) -5.89% | max response (NIH3T3 [2]) 3.32% | Potency (MCC-13) | Potency (MKL-1) | Potency (MKL-2)
active: Potency (PC49) 5.01 µM | Potency (SC27B) 3.98 µM | Potency (TAB109) 1.41 µM | Potency (TAB113) 3.16 µM | Potency (TAB165) 1.26 µM | Potency (W2) 1.2 µM

Source: PubChem BioAssay (NCATS)
